This is part of a sample that, as a whole, favours compounds with a hit. Of some 83,000 tested, about 20% had one in any assay.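 Interpretation: 100, growth as untreated; towards 0, rising growth inhibition; 0, no net growth; 0 to -100, cell death. Compounds scoring below 10 were considered active.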 Unmarked numbers belong to inactive results. Activity calls are given as the source filed them.

Some test systems named below: RPMI-8226 leukemia; OVCAR-8 ovarian; OVCAR-5 ovarian; OVCAR-4 ovarian; SK-OV-3 ovarian; OVCAR-3 ovarian; HS 578T breast; NCI/ADR-RES ovarian; T-47D breast; BT-549 breast; MDA-MB-435 melanoma; MCF7 breast; HCT-116 colon; KM12 colon; SW-620 colon; HCC-2998 colon; IGROV1 ovarian.
Test in all cases: NCI-60 one-dose screen, 48 h (100 = growth as untreated, 0 = no growth, -100 = all killed)
What all share (details): 10 µM unless noted

In the case of `CCOc1nc(-c2ccccc2)cc2c(O)c(C(=O)N/N=C/c3ccccc3O)[nH]c(=O)c12`, the growth was 99.3% with RPMI-8226 leukemia; 65.4% with OVCAR-8 ovarian; 89.7% in the assay on OVCAR-5 ovarian; 93% in the assay with OVCAR-4 ovarian; 102% in the assay with SK-OV-3 ovarian; 76.7% in the assay on OVCAR-3 ovarian. In addition, the growth was 66.1% in the assay on HS 578T breast; 5.38% (active) with NCI/ADR-RES ovarian; 94% in the assay on T-47D breast; 97.8% with BT-549 breast; 113% with MDA-MB-435 melanoma; 72.8% in the assay with MCF7 breast. Further, the growth in the assay with HCT-116 colon was 88.3%; in the assay with KM12 colon it was 80.6%.

Regarding `CCOP1(=O)CC(C)=C(Cl)C(P(=O)(O)O)C1` (stereo unspecified), the growth is 81.9% in the assay on RPMI-8226 leukemia; 91.8% in the assay with OVCAR-8 ovarian; 94.8% in the assay on OVCAR-5 ovarian; 94.5% in the assay with OVCAR-4 ovarian; 110% in the assay on SK-OV-3 ovarian; 113% in the assay on OVCAR-3 ovarian. Besides, the growth is 107% in the assay on HS 578T breast; 96.1% in the assay with NCI/ADR-RES ovarian; 98.6% with T-47D breast; 97.4% in the assay on BT-549 breast; 107% in the assay with MDA-MB-435 melanoma; 110% with SW-620 colon. Moreover, the growth in the assay on MCF7 breast is 109%; in the assay on HCC-2998 colon it was 94.4%; with KM12 colon it was 105%.

With `CNc1ccc(Nc2ccc(S(=O)(=O)O)cc2)c2c1C(=O)c1ccccc1C2=O`, the growth with RPMI-8226 leukemia was 107%; in the assay with OVCAR-8 ovarian, 101%; in the assay on OVCAR-5 ovarian, 98.7%; in the assay on OVCAR-4 ovarian, 109%; in the assay on SK-OV-3 ovarian, 117%; in the assay with IGROV1 ovarian, 105%. Besides, the growth with OVCAR-3 ovarian was 121%; with NCI/ADR-RES ovarian, 108%; with T-47D breast, 110%; with BT-549 breast it was 99.5%; with MDA-MB-435 melanoma, 95%; in the assay on SW-620 colon, 112%. The growth in the assay with MCF7 breast is 97%; with HCT-116 colon, 109%; in the assay with HCC-2998 colon it was 112%; with KM12 colon, 108%.

For `COc1ccc(NC(=O)/C=C(C)/C=C/C=C(C)/C=C/C2=C(C)CCCC2(C)C)cc1`, the growth with RPMI-8226 leukemia was 43.9%; in the assay with OVCAR-8 ovarian, 37%; in the assay on OVCAR-5 ovarian, 94.8%; in the assay with OVCAR-4 ovarian it was 80.1%; in the assay on SK-OV-3 ovarian, 86.2%; with OVCAR-3 ovarian, 66.5%. Besides, the growth is 87.9% in the assay with HS 578T breast; 80.1% with NCI/ADR-RES ovarian; 17.8% in the assay with T-47D breast; 96.2% in the assay on BT-549 breast; 95.7% with MDA-MB-435 melanoma; 69.3% with SW-620 colon. In addition, the growth in the assay with MCF7 breast was 73.7%; in the assay with HCC-2998 colon, 97.9%; with KM12 colon, 88.9%.

For `Cc1ncc(C(=O)Nc2ccc(CN3CCN(C)CC3)c(C(F)(F)F)c2)cc1C#Cc1cnc(NC2CC2)c2ncccc12`, the growth was -41.1% (active) in the assay with RPMI-8226 leukemia; -91.7% (active) with OVCAR-8 ovarian; -91.1% (active) with OVCAR-5 ovarian; -60.5% (active) in the assay with OVCAR-4 ovarian; 43.3% in the assay on SK-OV-3 ovarian; -80.4% (active) in the assay with IGROV1 ovarian. For the same molecule, the growth was -90.4% (active) in the assay on OVCAR-3 ovarian; -41.9% (active) with NCI/ADR-RES ovarian; -91.7% (active) in the assay with BT-549 breast; -86.4% (active) in the assay on MDA-MB-435 melanoma; -74.3% (active) in the assay on SW-620 colon; -76.8% (active) with MCF7 breast. The growth in the assay with HCT-116 colon was -90% (active); in the assay with HCC-2998 colon, -54.4% (active); in the assay with KM12 colon, -82.6% (active).

Consider `CC(C)(C)OC(=O)N1C/C(=C\c2ccccc2)C(=O)/C(=C/c2ccccc2)C1`, for which the growth with RPMI-8226 leukemia was 31%; with OVCAR-8 ovarian it was 96.5%; in the assay on OVCAR-5 ovarian, 86.5%; in the assay with OVCAR-4 ovarian, 97.9%; in the assay with SK-OV-3 ovarian, 95.2%; with IGROV1 ovarian, 95.5%. Further, the growth in the assay on HS 578T breast is 102%; in the assay on NCI/ADR-RES ovarian it was 98.9%; in the assay on BT-549 breast it was 91.5%; with MDA-MB-435 melanoma, 102%; in the assay on MCF7 breast, 78.1%; with HCT-116 colon, 80.7%. Moreover, the growth is 103% with HCC-2998 colon and 108% in the assay with KM12 colon.

Take `CC(=O)N1N=C(c2ccc(Cl)cc2)CC1c1cn(-c2ccccc2)nc1-c1ccc([N+](=O)[O-])cc1` (stereo unspecified): the growth is 101% with RPMI-8226 leukemia; 102% in the assay on OVCAR-8 ovarian; 94% in the assay on OVCAR-5 ovarian; 85.6% in the assay with OVCAR-4 ovarian; 96.5% with SK-OV-3 ovarian; 122% with IGROV1 ovarian. Moreover, the growth in the assay with OVCAR-3 ovarian was 106%; with NCI/ADR-RES ovarian, 135%; with T-47D breast, 86.9%; in the assay on BT-549 breast, 89.7%; in the assay with MDA-MB-435 melanoma, 98.1%; with MCF7 breast, 95.9%. For the same molecule, the growth in the assay with HCT-116 colon is 97.1%; in the assay with HCC-2998 colon, 231%; in the assay on KM12 colon, 101%.

Consider `O=C(Nc1cccc(Cn2c(=O)[nH]c3ccc(Oc4ncccn4)cc3c2=O)c1)c1cccc(F)c1`, for which the growth with RPMI-8226 leukemia was 52.3%; in the assay with OVCAR-8 ovarian it was 78.7%; in the assay with OVCAR-5 ovarian it was 96.1%; in the assay on OVCAR-4 ovarian, 73.9%; in the assay on SK-OV-3 ovarian, 83%; in the assay with IGROV1 ovarian, 78.2%. In addition, the growth in the assay on OVCAR-3 ovarian is 84.1%; in the assay on HS 578T breast, 92.8%; in the assay on NCI/ADR-RES ovarian, 104%; in the assay on MDA-MB-435 melanoma, 51%; in the assay on SW-620 colon it was 95.3%; with MCF7 breast it was 57.9%. Further, the growth in the assay with HCT-116 colon was 70.8%; in the assay on HCC-2998 colon it was 92.5%; in the assay on KM12 colon, 66.6%.

For the molecule `COc1ccc2c(c1)/C(=C1/S/C(=N/c3nnc(C)s3)NC1=O)C(=O)N2Cc1ccc(Br)cc1`, the growth in the assay with RPMI-8226 leukemia was 26.6%; in the assay on OVCAR-8 ovarian it was 38%; in the assay on OVCAR-5 ovarian, 74.5%; in the assay with OVCAR-4 ovarian, 40.1%; in the assay with SK-OV-3 ovarian it was 52.1%; with OVCAR-3 ovarian, 28.7%. Besides, the growth in the assay with HS 578T breast is 47.8%; in the assay with NCI/ADR-RES ovarian, 32.2%; in the assay on T-47D breast, 22%; in the assay on BT-549 breast it was 42.9%; in the assay with MDA-MB-435 melanoma, 39.3%; in the assay on SW-620 colon, 44.5%. For the same molecule, the growth in the assay on MCF7 breast was 35.1%; with HCT-116 colon it was 19.7%; in the assay with HCC-2998 colon it was 46.1%; in the assay with KM12 colon, 27.7%.

Consider `Cc1ccc(C(=O)Nc2ccc(CN3CCN(C)CC3)c(C(F)(F)F)c2)cc1C#Cc1cnc(N)c2ccc(C#N)cc12`, for which the growth is 20.2% in the assay with RPMI-8226 leukemia; 27.8% with OVCAR-8 ovarian; 98.4% in the assay on OVCAR-5 ovarian; 48.8% in the assay with OVCAR-4 ovarian; 2.3% (active) with SK-OV-3 ovarian; 16.3% in the assay with IGROV1 ovarian. Further, the growth in the assay with OVCAR-3 ovarian was 61.2%; with HS 578T breast, 47.4%; in the assay on NCI/ADR-RES ovarian it was 49.8%; with BT-549 breast, 53.1%; with MDA-MB-435 melanoma, 10.8%; in the assay with SW-620 colon, 46.2%. In addition, the growth with MCF7 breast is 74.2%; with HCT-116 colon it was 13.9%; in the assay with HCC-2998 colon it was 93%; in the assay on KM12 colon, 18.4%.

Values taken from PubChem BioAssay (NCI).
